In PubChem BioAssay (NCI):
Where “and” joins values, the source holds several entries; their conditions need not be identical. Identical values can stand only once. The panel holds about 79,000 compounds, 15% with a hit somewhere; the sample as a whole holds those more often. Calls of active or inactive are those of the source. Cut-off read from the data, not from the text of the source: active = growth inhibition above about 70%; inactive = the rest.

How the values were obtained:
[1] = NCI Yeast Anticancer Drug Screen. Data for the rad52 strain (AID 147);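 note: 0% = growth of vehicle-treated control cultures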; details: S. cerevisiae rad52 mutant growth inhibition, stronger effect = higher value
Method in brief: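 Here a repair-compromised yeast strain receives each compound; its growth is then quantified and normalised to vehicle-only controls.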

[2] = NCI Yeast Anticancer Drug Screen. Data for the wt1 strain (AID 149);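 note: 0% = growth of vehicle-treated wt1 cultures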; details: S. cerevisiae wt1 strain (SPY 50644) growth inhibition, stronger effect = higher value
Method in brief: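 Readout: yeast growth inhibition, normalised to vehicle controls, in the wt1 strain exposed to test compounds.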

[3] = NCI Yeast Anticancer Drug Screen. Data for the rad50EPP+ strain (AID 151);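 note: 0% = growth of vehicle-treated control cultures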; details: S. cerevisiae rad50 mutant strain, stronger effect = higher value
Method in brief: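 Read-out is yeast growth inhibition relative to vehicle; cells used were the rad50EPP+ strain.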

[4] = NCI Yeast Anticancer Drug Screen. Data for the mgt1 strain (AID 153); details: S. cerevisiae mgt1 mutant growth inhibition, stronger effect = higher value
Method in brief: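 Measured: inhibition of mgt1 yeast growth by compound, normalized to vehicle-treated cultures.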

[5] = NCI Yeast Anticancer Drug Screen. Data for the rad50 strain (AID 155);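 note: 0% = growth of vehicle-only cultures of the same strain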; details: S. cerevisiae rad50 strain growth inhibition, stronger effect = higher value
Method in brief: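 Compounds were tested on a yeast strain with an engineered DNA damage repair alteration; the reported value is growth inhibition normalised to vehicle treatment.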

[6] = NCI Yeast Anticancer Drug Screen. Data for the mec2-1 strain (AID 157); details: S. cerevisiae mec2-1 strain, stronger effect = higher value
Method in brief: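 Using mec2-1 yeast: add compound, measure growth, express inhibition versus vehicle-treated cultures.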

[7] = NCI Yeast Anticancer Drug Screen. Data for the rad14 strain (AID 159);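 note: 0% = growth of vehicle-treated control cultures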; details: S. cerevisiae rad14 strain growth inhibition, stronger effect = higher value
Method in brief: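 Compound-treated yeast with a defined DNA-repair lesion; growth inhibition normalised to vehicle-treated cultures.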

[8] = NCI Yeast Anticancer Drug Screen. Data for the sgs1 mgt1 strain (AID 161);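 note: 0% = growth of cultures given vehicle only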; details: S. cerevisiae sgs1 mgt1 strain, stronger effect = higher value
Method in brief: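 Yeast cells carrying a defined DNA-repair defect were exposed to test compounds. Growth inhibition was measured relative to vehicle-treated controls.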

[9] = NCI Yeast Anticancer Drug Screen. Data for the CLN2oe strain (AID 163);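 note: 0% = growth of vehicle-only control cultures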; details: S. cerevisiae CLN2oe strain, stronger effect = higher value
Method in brief: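 Whole-cell yeast growth assay. A strain engineered for altered cell-cycle control received compound, and inhibition relative to vehicle-treated cultures was recorded.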

[10] = NCI Yeast Anticancer Drug Screen. Data for the cln2 rad14 strain (AID 165);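 note: 0% = growth equal to vehicle treated cultures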; details: S. cerevisiae cln2 rad14 strain, stronger effect = higher value
Method in brief: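 Yeast strain cln2 rad14, bearing defects in cell cycle control and DNA repair, serves as the test system; values reflect growth inhibition compared with vehicle.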

[11] = NCI Yeast Anticancer Drug Screen. Data for the bub3 strain (AID 167); details: S. cerevisiae bub3 mutant strain, stronger effect = higher value
Method in brief: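 Growth of a checkpoint-deficient yeast mutant is measured after compound exposure. Values represent inhibition relative to vehicle.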

[12] = NCI Yeast Anticancer Drug Screen. Data for the wt2 strain (AID 169);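 note: 0% = growth of vehicle-treated yeast cultures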; details: S. cerevisiae wt2 strain growth inhibition, stronger effect = higher value
Method in brief: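 Treated yeast vs. vehicle-treated yeast: growth inhibition determined.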

[13] = NCI Yeast Anticancer Drug Screen. Data for the mlh1 strain (AID 171);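 note: 0% = growth of vehicle-treated control cultures of the same strain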; details: S. cerevisiae mlh1 strain growth inhibition, stronger effect = higher value
Method in brief: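 A yeast strain with a defined genetic lesion serves as the test organism. Cultures receive compound or vehicle, and growth is measured.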

[14] = NCI Yeast Anticancer Drug Screen. Data for the sgs1 strain (AID 173);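 note: 0% = growth of vehicle-only control cultures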; details: S. cerevisiae sgs1 mutant, stronger effect = higher value
Method in brief: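 A genetically defined yeast mutant is incubated with the test compound, and its growth is compared to that of the same strain given vehicle.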

[15] = NCI Yeast Anticancer Drug Screen. Data for the mlh1 rad18 strain (AID 175); details: S. cerevisiae mlh1 rad18 strain growth inhibition, stronger effect = higher value
Method in brief: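 Steps: expose repair-defective yeast to compound; measure growth; express inhibition against vehicle-treated controls.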

[16] = NCI Yeast Anticancer Drug Screen. Data for the rad18 strain (AID 177); details: S. cerevisiae rad18 mutant growth inhibition, stronger effect = higher value
Method in brief: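 Measured value is growth inhibition of a yeast strain bearing a DNA repair alteration, referenced to vehicle-treated cells.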

[17] = at 5.0 µM (retest, dose inferred, filed as 0.5)
[18] = at 50.0 µM (retest, dose inferred, filed as 5.0)

Measured: growth inhibition

O=C(O)CNC(=S)Nc1ccccc1
inactive: [1]; at 1.2 µM -72% | [1]; at 3.7 µM -88% | [1]; at 11.0 µM -22% | [1]; at 33.0 µM 54% | [2]; at 1.2 µM -52% | [2]; at 3.7 µM -52% | [2]; at 11.0 µM -47% | [2]; at 33.0 µM 43% | [3]; at 1.2 µM -86% | [3]; at 3.7 µM -35% | [3]; at 11.0 µM -74% | [3]; at 33.0 µM -40% | [3]; at 100.0 µM 56% | [4]; at 1.2 µM -36% | [4]; at 3.7 µM -17% | [4]; at 11.0 µM 6% | [5]; at 1.2 µM -67% | [5]; at 3.7 µM -68% | [5]; [17] 51% | [5]; at 11.0 µM -48% | [5]; at 33.0 µM 53% | [5]; at 50.0 µM 4.35% and 69.5% | [6]; at 1.2 µM -68% | [6]; at 3.7 µM -21% | [6]; [17] 50% | [6]; at 11.0 µM -8% | [6]; at 33.0 µM 54% | [6]; at 50.0 µM 6.5% and 52.1% | [7]; at 1.2 µM -47% | [7]; at 3.7 µM -41% | [7]; at 11.0 µM -48% | [7]; at 33.0 µM 47% | [8]; [17] -9% | [8]; at 50.0 µM 5.2% and 64.6% | [9]; at 1.2 µM 2% | [9]; at 3.7 µM -9% | [9]; at 11.0 µM -3% | [9]; at 33.0 µM 52% | [10]; [17] 63% | [10]; at 50.0 µM 36.6% and 42% | [11]; at 1.2 µM -46% | [11]; at 3.7 µM -39% | [11]; [17] 6% | [11]; at 11.0 µM -15% | [11]; at 33.0 µM 49% | [11]; at 50.0 µM 8.5% and 53.4% | [12]; at 1.2 µM -74% | [12]; at 3.7 µM -64% | [12]; at 11.0 µM -49% | [12]; at 33.0 µM 31% | [13]; at 1.2 µM -63% | [13]; at 3.7 µM -56% | [13]; at 11.0 µM -30% | [13]; at 33.0 µM 53% | [14]; at 1.2 µM -55% | [14]; at 3.7 µM -51% | [14]; at 11.0 µM -39% | [14]; at 33.0 µM 56% | [15]; [17] 33% | [15]; at 50.0 µM 3.45% and 54.6% | [16]; at 1.2 µM -56% | [16]; at 3.7 µM -17% | [16]; at 11.0 µM -21% | [16]; at 33.0 µM 53%
active: [1]; at 100.0 µM 85% | [2]; at 100.0 µM 91% | [4]; at 33.0 µM 77% | [4]; at 100.0 µM 94% | [5]; [18] 82% | [5]; at 100.0 µM 93% | [6]; [18] 85% | [6]; at 100.0 µM 90% | [7]; at 100.0 µM 91% | [8]; [18] 91% | [9]; at 100.0 µM 86% | [10]; [18] 92% | [11]; [18] 85% | [11]; at 100.0 µM 89% | [12]; at 100.0 µM 88% | [13]; at 100.0 µM 93% | [14]; at 100.0 µM 91% | [15]; [18] 70% | [16]; at 100.0 µM 82%

CC(=O)OCC1OC2OC(=O)NC2C(OC(C)=O)C1OC(C)=O (stereo unspecified)
inactive: [1]; at 1.2 µM -3% | [1]; at 3.7 µM -1% | [1]; at 11.0 µM 0% | [1]; at 33.0 µM 1% | [1]; at 100.0 µM -3% | [2]; at 1.2 µM -3% | [2]; at 3.7 µM -3% | [2]; at 11.0 µM -2% | [2]; at 33.0 µM -2% | [2]; at 100.0 µM -1% | [3]; at 1.2 µM -4% | [3]; at 3.7 µM 0% | [3]; at 11.0 µM -1% | [3]; at 33.0 µM -5% | [3]; at 100.0 µM -8% | [4]; at 1.2 µM -1% | [4]; at 3.7 µM -1% | [4]; at 11.0 µM 1% | [4]; at 33.0 µM -4% | [4]; at 100.0 µM -35% | [5]; at 1.2 µM -5% | [5]; at 3.7 µM -1% | [5]; [17] 5% | [5]; at 11.0 µM 0% | [5]; at 33.0 µM -1% | [5]; [18] -1% | [5]; at 50.0 µM 5.15% | [5]; at 100.0 µM 0% | [6]; at 1.2 µM -2% | [6]; at 3.7 µM -2% | [6]; [17] -7% | [6]; at 11.0 µM -1% | [6]; at 33.0 µM -1% | [6]; [18] 3% | [6]; at 50.0 µM 10.9% | [6]; at 100.0 µM 0% | [7]; at 1.2 µM -2% | [7]; at 3.7 µM -1% | [7]; at 11.0 µM -3% | [7]; at 33.0 µM 2% | [7]; at 100.0 µM 2% | [8]; [17] 2% | [8]; [18] 15% | [8]; at 50.0 µM -17.1% | [9]; at 1.2 µM -3% | [9]; at 3.7 µM 2% | [9]; at 11.0 µM -1% | [9]; at 33.0 µM -4% | [9]; at 100.0 µM 0% | [10]; [17] -21% | [10]; [18] 44% | [10]; at 50.0 µM -15.3% | [11]; at 1.2 µM 13% | [11]; at 3.7 µM 2% | [11]; [17] 3% | [11]; at 11.0 µM -2% | [11]; at 33.0 µM 1% | [11]; [18] 3% | [11]; at 50.0 µM -9.2% | [11]; at 100.0 µM -4% | [12]; at 1.2 µM -3% | [12]; at 3.7 µM -3% | [12]; at 11.0 µM -3% | [12]; at 33.0 µM -4% | [12]; at 100.0 µM -1% | [13]; at 1.2 µM -2% | [13]; at 3.7 µM -3% | [13]; at 11.0 µM -2% | [13]; at 33.0 µM -1% | [13]; at 100.0 µM 0% | [14]; at 1.2 µM -3% | [14]; at 3.7 µM -3% | [14]; at 11.0 µM -2% | [14]; at 33.0 µM -1% | [14]; at 100.0 µM 0% | [15]; [17] -9% | [15]; [18] 5% | [15]; at 50.0 µM -7.3% | [16]; at 1.2 µM -3% | [16]; at 3.7 µM -1% | [16]; at 11.0 µM 0% | [16]; at 33.0 µM -3% | [16]; at 100.0 µM -2%
